In all, about 97,000 compounds went through this assay and about 810 (0.84%) were called active. Cut-off read from the data, not from the text of the source: active = inhibition above about 19%; inactive = the rest. The sample as a whole holds a higher share of actives than the screen did.
Biological target: Focal adhesion kinase 1 (Homo sapiens) (UniProt Q05397)
Experiment: FAK kinase inhibitors, primary screen, biochemical (AID 727);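 note: 0% = DMSO and 100% = reference compound high control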
Conditions: biochemical FAK kinase activity assay; active compounds read high;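 tested at 7 µM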

Focal adhesion kinase 1 (Homo sapiens), sequence (Q05397 whole entry, looked up): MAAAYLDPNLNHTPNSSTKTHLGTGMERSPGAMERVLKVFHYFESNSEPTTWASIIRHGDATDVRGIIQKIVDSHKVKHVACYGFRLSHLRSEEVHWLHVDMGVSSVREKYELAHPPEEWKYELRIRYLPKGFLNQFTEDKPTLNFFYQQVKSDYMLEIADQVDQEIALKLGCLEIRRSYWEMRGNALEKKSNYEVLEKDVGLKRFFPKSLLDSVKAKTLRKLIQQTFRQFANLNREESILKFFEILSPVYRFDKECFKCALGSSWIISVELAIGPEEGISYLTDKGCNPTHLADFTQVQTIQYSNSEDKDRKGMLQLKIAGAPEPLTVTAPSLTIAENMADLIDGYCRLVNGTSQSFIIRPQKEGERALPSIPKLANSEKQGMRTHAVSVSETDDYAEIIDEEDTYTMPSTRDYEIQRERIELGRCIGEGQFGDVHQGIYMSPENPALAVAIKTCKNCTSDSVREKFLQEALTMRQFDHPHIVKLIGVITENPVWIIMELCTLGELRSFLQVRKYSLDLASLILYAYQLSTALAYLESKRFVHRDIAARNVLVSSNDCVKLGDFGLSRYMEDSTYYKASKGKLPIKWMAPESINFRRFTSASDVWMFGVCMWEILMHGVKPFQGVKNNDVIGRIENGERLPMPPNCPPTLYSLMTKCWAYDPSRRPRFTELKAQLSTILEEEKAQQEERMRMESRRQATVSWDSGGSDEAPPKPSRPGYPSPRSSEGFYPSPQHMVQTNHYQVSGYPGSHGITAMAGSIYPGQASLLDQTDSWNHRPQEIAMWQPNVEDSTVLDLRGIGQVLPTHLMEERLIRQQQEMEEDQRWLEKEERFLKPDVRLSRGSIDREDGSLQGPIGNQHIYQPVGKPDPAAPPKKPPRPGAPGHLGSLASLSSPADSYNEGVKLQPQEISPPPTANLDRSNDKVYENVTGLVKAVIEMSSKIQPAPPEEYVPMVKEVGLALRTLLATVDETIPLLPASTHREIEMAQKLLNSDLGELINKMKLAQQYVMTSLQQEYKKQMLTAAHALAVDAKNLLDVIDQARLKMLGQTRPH

inhibition, inactive:
COc1cccc(/C=N/NC(=O)C(=O)N2CCCC2)c1 -2.37%
CCOC(=O)c1cc(NC(=O)c2ccc(Cl)cc2)c(=O)oc1-c1ccccc1 -2.61%
CN(Cc1ccccc1)C(=O)COc1ccccc1 -1.65%
O=C(CSc1nnnn1-c1ccccc1)NCc1ccco1 5.37%
CN(CCc1ccccn1)S(=O)(=O)c1ccc2c3c(cccc13)C(=O)N2 -2.74%
O=C(c1ccc(Cl)c(Cl)c1)N1CCCC1 -2.15%
CCN(CC)S(=O)(=O)c1ccc(N(C)Cc2ccc(C(F)(F)F)cc2)nc1 -0.16%
O=c1c2ccccc2nc2n1C(CSCc1ccccc1)CS2 (stereo not drawn) 7.02%
CCCNC(=S)N1CCC(NC(=O)C23CC4CC(CC(C4)C2)C3)CC1 0%
Cc1cccn2c(=O)c3cc(C#N)c(=O)n(CCCN4CCOCC4)c3nc12 2.6%
S=c1[nH]nc(-c2ccco2)n1/N=C/c1ccc(Br)s1 15.6%
CCc1nnc(NC(=O)c2cccs2)s1 -4.62%
FC(F)(F)c1cccc(NC(=S)Nc2cccc(Cl)c2)c1 -0.91%
CCOc1ccc(N=Cc2c(O)n(-c3cccc(C)n3)c(=O)c3ccccc23)cc1 -4.03%
Cc1c(NC(=O)CCCOc2ccccc2)cccc1[N+](=O)[O-] 5.03%
O=C(Nc1cccc2ncccc12)c1ccc(-c2ccc(Cl)cc2Cl)o1 9.2%
O=C1CCN(C(=O)Nc2ccccc2)N1 -0.01%
Cc1nc(N2CCOCC2)nc2c1CCCC2 -0.58%
COc1ncnc2sc3c(c12)CCCC3 3.78%
C#CCN(N(C)c1ncc(C(F)(F)F)cc1Cl)S(=O)(=O)c1ccc2ccccc2c1 -0.5%
O=C(Nc1ccc(F)c(Cl)c1)C1CCN(S(=O)(=O)c2cccnc2)CC1 5.16%
Cc1cccc(NC(=S)N2CCC(c3nc4ccccc4s3)CC2)c1 0.28%
Cc1ccc(SCC(=O)NC(=O)NCc2ccco2)c(C)c1 6.63%
COc1ccc(C2C(C#N)=C(/N=C/N3CCOCC3)OC3=C2C(=O)CC(C)(C)C3)cc1OC (stereo not drawn) 0.22%
CCc1ccccc1NC(=O)CSc1nnc([C@@H](NC(=O)OC(C)(C)C)C(C)C)o1 -2.32%
CC(=C1C(=O)c2ccccc2C1=O)N1CCN(c2ccccn2)CC1 -0.27%
COc1ccc(OC)c(N=Cc2c(O)[nH]c3ccccc23)c1 13.7%
Cc1ccc(C(=O)OC2=CC(=O)CC(C)(C)C2)cc1 1.07%
O=C(/C=C/c1ccco1)Nc1cccc(-c2nc3ccccc3[nH]2)c1 1.17%
CCN(c1ccccc1)S(=O)(=O)c1ccc(NC(=O)C(C)(C)C)cc1 -0.76%
COc1cc(C(=O)Nc2nccs2)cc(OC)c1OC -2.65%
Cc1nn(CC(=O)Nc2ccc3c(c2)nc(CN2CCCCC2)n3C)c(=O)c2ccccc12 3.98%
Nc1ccccc1SCc1cc([N+](=O)[O-])cc2c1OCOC2 0.81%
CC(c1ccccn1)N(CCN(C)C)C(=S)Nc1ccccc1F (stereo not drawn) -1.18%
C[C@H](NC(=O)OC(C)(C)C)c1nnc(SCC(=O)Nc2ccc(Br)cc2)o1 -1.41%
CCCCNC(=O)C1CCCNC1=O (stereo not drawn) -0.32%
Clc1ccccc1-c1cc(COc2ccc3ccccc3c2)no1 5.83%
c1ccc(CSc2nnc(-c3ccco3)n2Cc2ccccc2)cc1 -5.27%
O=C(Nc1ccc(Cl)cn1)c1cnn2cccnc12 5.62%
COc1cccc(C(=O)NNC(=O)c2ccccc2Br)c1 -3.7%
CCOC(=O)CC(=O)CSc1nc(-c2ccccc2)cc(-c2ccc(Cl)cc2)c1C#N -8.83%
COc1ccc(/C(N)=N/OC(=O)Oc2ccccc2)cc1 0.12%
CCOC(=O)c1cc(C#N)c(N2CCCCC2)nc1-c1ccccc1 4.29%
O=C1CSC2=NCN(c3ccccc3)CN12 3.72%
CCNC(=O)c1sccc1-n1cccc1 -1.65%
Cc1cccc(NC(=O)c2cc(N3C(=O)CCC3=O)ccc2Cl)n1 -0.12%
Cc1no[n+]([O-])c1COc1ccccc1/C=C1\NC(=S)NC1=O 1.38%
Cc1c(NC(=O)c2cc(-c3ccc(Cl)s3)nc3ccccc23)c(=O)n(-c2ccccc2)n1C 2.95%
CC(C)(C)C(=O)Cn1c(NCCO)nc2ccccc21 1.69%
CC(=NCc1ccco1)c1c(C(F)(F)F)[nH]n(-c2nc3ccccc3s2)c1=O 5.23%
CC(CNc1ccc([N+](=O)[O-])cc1)NC(=O)c1ccccc1Br (stereo not drawn) 1.61%
Cc1ccc(CNC(=O)COc2ccc(S(=O)(=O)NC(C)C)cc2)cc1 -1.67%
COc1ccc(C2Nc3ccccc3C(=O)N2Cc2ccccc2)cc1Cn1nnc2ccccc21 (stereo not drawn) 1.35%
N#C/C(=C\c1ccccc1)c1n[nH]c(Cn2cncn2)n1 -0.5%
CCOc1ccc(NC(=O)CC2NCCNC2=O)cc1 (stereo not drawn) 0.06%
CC(C)(C)C(=O)c1cnc(Nc2ccccc2)s1 4.36%
COC(=O)c1[nH]c2ccccc2c1NS(=O)(=O)c1ccc(OC)cc1OC 0.04%
CC(C)CC[n+]1ccn(C2=C([O-])c3ccccc3C(=O)/C2=N\S(=O)(=O)c2ccccc2)c1 0.45%
CCC(C)(C(=O)NC1CCCCC1)N(C)C(=O)c1ccc2c(c1)OCO2 (stereo not drawn) -1.51%
CS(=O)(=O)Nc1cccc(C2=NN(S(=O)(=O)c3ccccc3)C(c3cccs3)C2)c1 (stereo not drawn) 1.03%
CCOC(=O)c1c(NC(=O)CSc2nnc(CNc3ccc(C)cc3C)o2)sc(C)c1C 0.35%
CCOC(=O)c1sc2nc(SC)nc(-c3ccccc3)c2c1N 2.16%
Cc1nc(NNC(=O)c2ccccc2)cc(-c2ccccc2)n1 -0.62%
CCN(CC)Cc1cc(C(C)=O)ccc1O -1.48%
O=C(Nc1ccccc1)c1cccnc1Nc1ccccc1 1.76%
COC(=O)c1ccc(OCC(=O)NC(C)(C)C)cc1 -0.09%
CC1Cc2ccccc2N1C(=O)c1cc2sccc2n1Cc1ccccc1 (stereo not drawn) -0.85%
COc1ccccc1N(C)S(=O)(=O)c1ccc(C(=O)N2CCC(C(N)=O)CC2)cc1 -1.2%
CCN1CCN(c2ccc([N+](=O)[O-])cc2C(=O)c2ccc(Cl)cc2)CC1 -2.69%
CCN(c1ccccc1)S(=O)(=O)c1ccc(C(=O)Nc2nccs2)cc1 1.43%
CC(=O)c1cccc(NC(=O)N2CCCC2C(=O)NCCc2ccccc2)c1 (stereo not drawn) -0.1%
Cc1cccc(COc2ccccc2/C=N/Nc2ccc([N+](=O)[O-])cc2)c1 14.6%
CSc1ccccc1C(=O)Nc1cccc(C(C)=O)c1 2.46%
CN(C)/C(CN1CCCCC1)=C1\N=C(c2ccccc2)OC1=O -3.3%
CC1(C)C2CCC13CS(=O)(=O)NC3C2 (stereo not drawn) -2.12%
COc1ccc(S(=O)(=O)N/N=C\c2ccc(OC)c(COc3ccc(C)cc3[N+](=O)[O-])c2)cc1 2.51%
COc1ccc(CC(NC(C)=O)C(=O)N2CCN(C(=O)Nc3cccc(Cl)c3)CC2)cc1OC (stereo not drawn) -1.84%
CC(=O)NS(=O)(=O)c1ccc(NC(=O)/C=C/c2ccccc2Cl)cc1 -4.73%
Cc1cc(C)n(-c2nc(SCC(=O)N3CCCC3)c3c4c(sc3n2)CCCC4)n1 1.79%
CCCNC(=O)Nc1ccccc1C(=O)Nc1ccc(OC)cc1 4.85%
COc1ccc(C2CC(=O)Nc3sc(=N)c4c(N)c(C#N)c(N)nc4c32)cc1OC (stereo not drawn) -1.85%
Oc1ccc(-c2onc3ccc(Cl)cc23)cc1 5.87%
Cc1ccc(NC(=S)NC(=O)c2ccc(-c3ccccc3)cc2)c(C)c1 1.93%
CCCCC(C(=O)OCC(=O)c1ccc(OC)cc1)N1C(=O)c2ccccc2C1=O (stereo not drawn) 0.79%
COc1cc(C2CC(=O)c3cnc(NC(C)=O)nc3C2)cc(OC)c1OC (stereo not drawn) 0.08%
CCOc1cc2[nH]c(=S)n(Cc3ccc(C(=O)NCCOC)cc3)c(=O)c2cc1OCC 1.95%

inhibition, active:
COCCn1c(C)cc(C(=O)CSc2ncnc3sc4c(c23)CCC4)c1C 83.3%
CCn1nnnc1SCC(=O)c1ccc(C)cc1C 21.8%
Cn1c(SCC(=O)N2CCCc3ccccc32)nc2ccccc2c1=O 37.7%
Cc1ccc(-n2nc3ccc(NC(=O)/C=C/c4ccco4)cc3n2)cc1C 19.2%
Cc1cc2cc3c(N)[nH]nc3nc2cc1C 38.5%
O=[N+]([O-])c1ccc(C=Nc2ccc(Cl)cc2Cl)s1 20.7%
Cc1cc(C)nc(-n2nc(C)cc2NC(=O)c2ccc(Br)o2)n1 19.6%
Cc1cccn2c(=O)c3cc(C(=O)N4COCC4(C)C)n(C)c3nc12 25.2%
COC(=O)c1c(NC(=O)CSc2nncs2)sc2c1CCCCC2 19.5%
Oc1ccccc1/C=N/n1c(-c2cccs2)n[nH]c1=S 29.4%
O=[N+]([O-])c1ccc(Oc2ccc(F)cc2Br)c2ccncc12 19.1%
Cc1ccc(-c2nn(C(C)(C)C)c3ncnc(N)c23)cc1 38.8%
